# Compound activity deposited in PubChem by National Center for Advancing Translational Sciences (NCATS).
# Sampled rows, rich in hits. Any-hit rate of the full collection: about 2.8%.
# POLI inh: DNA polymerase iota (human) inhibition | Q9UNA4 | Pol iota fluorescent replication assay, 10 min | Potency, µM (highest dose often 115 µM), for inactives: top-dose activity, negative = inhibition, actives largely listed as inhibitors | 390,000 compounds, 1% hits; also: potency is read from the fitted curve at half-maximal effect
#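 Pol iota at 10 nM preincubated 15 min with compounds at room temperature; reaction started with fluorescent substrate, 50 nM final. Fluorescence read kinetically at 0 and 10 min; buffer-only wells as negative control.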
# Pol beta inh: inhibitors of human DNA polymerase beta; 340,000 compounds, 1.3% hits; Potency, µM (top dose mostly 114 µM), for the others: at the highest dose activity change, negative = inhibition, actives largely listed as inhibitors; Pol beta primer extension/strand displacement, fluorescence kinetic; AID 485314; P06746; also: potency is read from the fitted curve at half-maximal effect; % is scaled to controls: 0 for no effect and ±100 for the full control effect
#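 Homogeneous kinetic assay of primer extension and strand displacement by 10 nM Pol beta, preincubated 15 min at room temperature with compound before 50 nM substrate (final) was added. Read at 0 and 10 min; four-parameter Hill fit.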
# PI5P4K alpha inh: inhibitors of human PI5P4K alpha; P48426; PI5P4Kalpha enzyme, ADP-Glo luminescence, 60 min; stronger effect = lower value; max response, %; 330,000 compounds, 1.2% hits; active = max response of -50% or lower; inconclusive = between -30% and -50%; inactive = -30% or higher; also: value at the top dose of about 77 µM; % is scaled to controls: 0 for no effect and ±100 for the full control effect
#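 Enzyme plus substrate dispensed, test compounds pinned in, then ATP (5 microM final) added. After 60 min at RT, ADP-Glo reagent 1 for 45 min and reagent 2 for 30 min preceded luminescence imaging.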
# WRN helicase inh-1: WRN helicase (human) inhibition | Q14191 | WRN helicase unwinding, fluorescent forked duplex, kinetic | Potency, µM (top dose mostly 114 µM), inactives show top-dose activity change, negative = inhibition, most hits filed as inhibitors | 360,000 compounds, 0.46% hits | AID 651768; also: potency is read from the fitted curve at half-maximal effect; % is scaled to controls: 0 for no effect and ±100 for the full control effect; nearly all actives have a fitted effect of over 55% in size
#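 Fluorescence dequenching readout, ex 525 nm/em 598 nm, kinetic mode: forked duplex DNA (100 nM final) with adjacent fluorophore and quencher unwound by WRN (20 nM final) with 2 mM ATP. Compound preincubation 15 min, room temperature.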
# Pol kappa inh-1: DNA polymerase kappa (human) inhibition | 400,000 compounds, 0.53% hits | AID 588579 | Potency, µM (doses to about 107 µM), for inactives: top-dose activity, negative = inhibition, actives largely listed as inhibitors | purified Pol kappa, fluorescent DNA synthesis assay, 10 min | Q9UBT6; also: potency is read from the fitted curve at half-maximal effect; % is scaled to controls: 0 for no effect and ±100 for the full control effect
#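 Kinetic fluorescence screen: compound preincubated 15 min RT with 10 nM enzyme; 50 nM substrate (final) initiates; reads at 0/10 min.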
# Pol eta inh-1: inhibitors of human DNA polymerase eta; Q9Y253; 390,000 compounds, 1.2% hits; AID 588591; recombinant Pol eta, fluorescent DNA replication assay; Potency, µM (series often up to 114 µM), for inactives: top-dose activity change, negative = inhibition, most hits filed as inhibitors; also: potency is read from the fitted curve at half-maximal effect; % is scaled to controls: 0 for no effect and ±100 for the full control effect
#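 Pol eta (10 nM) was preincubated with compounds for 15 min at room temperature, after which fluorescent replication substrate (50 nM final) was added to start the reaction. Fluorescence was read kinetically at 0 and 10 min.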
# PGK validate: blocks T. brucei phosphoglycerate kinase; shares compounds with Pol kappa inh-1; TbPGK coupled GAPDH assay, Kinase-Glo luminescence; Potency, µM (titrated, usually from 57.5 µM), without a hit: top-dose activity change, negative = inhibition, usual class: inhibitors; 500 compounds, 79% hits; also: potency is read from the fitted curve at half-maximal effect; % is scaled to controls: 0 for no effect and ±100 for the full control effect; nearly all actives have a fitted effect of over 65% in size
# POLI cherry-pick: Human Pol iota inhibitor confirmatory assay. shares compounds with Pol kappa inh-1. Pol iota primer extension, TAMRA/BHQ fluorescence. Potency, µM, hits mostly inhibitors. 1,500 compounds, 77% hits. AID 720496; also: potency is read from the fitted curve at half-maximal effect
# GALK confirm: galactokinase (human) inhibition, confirmation; Potency, µM (doses to about 115 µM), without a hit: top-dose activity, negative = inhibition, usual class: inhibitors; purified GALK, Kinase-Glo ATP depletion luminescence; shares compounds with Pol eta inh-1; AID 2015; 150 compounds, 70% hits
# GALK redox cs: counter-screen for GALK inhibitors: redox cycling H2O2 generation. shares compounds with Pol eta inh-1. Phenol red-HRP H2O2 redox cycling, absorbance 600 nm. Potency, µM (top dose mostly 115 µM), for inactives: at the highest dose activity change, negative = H2O2 signal, hits mostly inhibitors. 150 compounds, 40% hits
# HEK293 tox: counter-screen for GALK inhibitors: HEK293 cell cytotoxicity; Potency, µM (doses to about 46.1 µM), for inactives: at the highest dose activity change, negative = cytotoxicity, usual class: inhibitors; 170 compounds, 10% hits; HEK-293 viability, ATP luminescence (CellTiter-Glo), 24/48 h; shares compounds with Pol eta inh-1; also: potency is read from the fitted curve at half-maximal effect; % is scaled to controls: 0 for no effect and ±100 for the full control effect
# Pol kappa inh-2: confirmation of human DNA polymerase kappa inhibitors | purified Pol-kappa, fluorescent strand-displacement substrate | Potency, µM, actives largely listed as inhibitors | AID 720501 | 920 compounds, 76% hits | shares compounds with Pol eta inh-1; also: potency is read from the fitted curve at half-maximal effect
# Pol eta inh-2: confirmation of human DNA polymerase eta inhibitors; shares compounds with Pol eta inh-1; Pol eta primer extension, TAMRA/BHQ fluorescence, 10 min; Potency, µM, most hits filed as inhibitors; 2,600 compounds, 64% hits; also: potency is read from the fitted curve at half-maximal effect
# WRN helicase inh-2: confirmation of human WRN helicase inhibitors; shares compounds with WRN helicase inh-1; WRN helicase DNA unwinding, fluorescence kinetic; Potency, µM (highest dose often 57.1 µM), without a hit: at the highest dose activity, negative = inhibition, usual class: inhibitors; 610 compounds, 63% hits; AID 720497; also: potency is read from the fitted curve at half-maximal effect; nearly all actives have a fitted effect of over 65% in size
# TO displacement: binds DNA, flagged in WRN inhibitor counterscreen. Potency, µM (doses to about 57.1 µM), without a hit: at the highest dose activity change, negative = inhibition, most hits filed as inhibitors. thiazole orange DNA binding displacement, fluorescence. shares compounds with WRN helicase inh-1. 610 compounds, 10% hits;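 also: drop in dye fluorescence marks compound binding to DNA; potency is read from the fitted curve at half-maximal effect; % is scaled to controls: 0 for no effect and ±100 for the full control effect; nearly all actives have a fitted effect of over 60% in size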
# BLM counter: BLM helicase inhibition, WRN selectivity check | 610 compounds, 60% hits | shares compounds with WRN helicase inh-1 | Recombinant BLM helicase DNA unwinding, red fluorescence | Potency, µM (series often up to 57.1 µM), for the others: at the top dose activity change, negative = inhibition, usual class: inhibitors | AID 720503; also: potency is read from the fitted curve at half-maximal effect; nearly all actives have a fitted effect of over 60% in size
# * = called active by the depositor; ? = inconclusive; . = no result shown; [ ] = remark or other dose. Unless noted, calls follow the shape of the dose curve; as a rule, active = well fitted curve in the direction sought with a large enough effect; inconclusive = small, poorly fitted or top-dose-only effect, or another doubt; inactive = no such curve, though single readings can be large; an effect the other way counts as inactive or inconclusive.
SMILES,POLI inh,Pol beta inh,PI5P4K alpha inh,WRN helicase inh-1,Pol kappa inh-1,Pol eta inh-1,POLI cherry-pick,Pol eta inh-2,WRN helicase inh-2,TO displacement,BLM counter,others
CN(C)c1ccc(-c2nc3ccccn3c2/N=C/c2ccc(Br)cc2)cc1,5%,-1%,-9,?,-11%,-12%,.,.,.,.,.,PGK validate=?
COC(=O)c1cc(NC(=O)c2ccc3c(c2)NC(=O)c2ccccc2S3)cc(C(=O)OC)c1,?,6.3µM*,.,.,-32%,50µM*,.,?,14µM*,206%,1.9µM*,Pol kappa inh-2=9.5*
Cc1coc2cc3oc(=O)c(CCC(=O)NCc4ccccc4Cl)c(C)c3cc12,-4%,5%,.,.,7%,-3%,.,.,.,.,.,
O=C(CSc1nc2ccccc2o1)N/N=C/c1ccc(O)c(O)c1,2.5µM*,?,-89*,8.9µM*,7.1µM*,3.5µM*,17*,12*,2.7µM*,?,1.9µM*,PGK validate=3.3µM*;Pol kappa inh-2=8.4*
CCc1cc(C(=O)N=Nc2c(O)[nH]c3ccc([N+](=O)[O-])cc23)c2ccccc2n1,?,32µM*,-3,?,?,50µM*,?,76*,19µM*,15µM*,17µM*,
Nc1c(/C=C2/C=CC(=O)C(O)=C2)c(=O)nc2sc(CC(=O)N3CCCC3)nn12,3.2µM*,7.9µM*,-56*,40µM*,?,4µM*,24*,5.4*,.,.,.,
O=C1C(=Cc2ccco2)CCC1=Cc1ccco1,?,.,-84*,3.5µM*,5µM*,0.79µM*,3*,5.4*,7.6µM*,2%,7.6µM*,PGK validate=18µM*;Pol kappa inh-2=2.7*
COc1cccc2c(SCC(=O)N/N=C/c3ccc(O)c(O)c3)cc(C)nc12,11µM*,2µM*,-5,20µM*,13µM*,7.9µM*,30*,19*,4.8µM*,?,4.8µM*,
COc1ccc(N(CC(=O)N2CCN(c3ccc(F)cc3)CC2)S(=O)(=O)c2c(C)nn(C)c2C)cc1,37%,6%,.,.,-22%,-24%,.,.,.,.,.,
O=C(O)CC(C(=O)O)N1C(=O)/C(=C/C=C/c2ccco2)SC1=S (stereo not given),1.6µM*,0.79µM*,-55*,10µM*,-96%,0.89µM*,5.3*,3*,3.8µM*,3.8µM*,4.8µM*,PGK validate=2.9µM*
COc1cc(-c2ccno2)ccc1S(=O)(=O)N1CCN(c2ccc(C(C)=O)cc2)CC1,26%,-1%,.,.,0%[60.1 µM],-16%,.,.,.,.,.,
COc1ccccc1-c1nc2s/c(=C\c3cccs3)c(=O)n2n1,?,?,-10,?,-13%,-6%,.,.,.,.,.,
COc1cccc(-c2cc(C(=O)Nc3c(C)nn(Cc4ccccc4Cl)c3C)no2)c1,7%,11%,.,.,-28%,-20%,.,.,.,.,.,
Cn1c(=O)c2[nH]c(=S)n(Cc3ccccc3)c2n(C)c1=O,17%,.,-3,-4%,-3%,-14%,.,.,.,.,.,
CCSc1nnc(NC(=O)c2ccco2)s1,10%,2%,-12,-21%,2%,-4%,.,.,.,.,.,
CNC(=O)[C@H](Cc1c[nH]c2ccccc12)NC(=O)[C@@H](CC(=O)NO)CC(C)C,.,.,.,.,3%[19.4 µM],.,.,.,.,.,.,
N=C1/C(=C/c2ccc(-c3cccc(C(=O)O)c3)o2)C(=O)N=C2SC(CC(=O)N3CCOCC3)=NN12,3.5µM*,?,-83*,22µM*,?,3.5µM*,17*,4.8*,.,.,.,
O=C(N/N=C/c1ccc(O)c(O)c1)N/N=C/c1ccc(O)c(O)c1,0.89µM*,0.32µM*,-69*,4µM*,0.79µM*,0.71µM*,3*,6*,0.96µM*,?,1.1µM*,PGK validate=1.2µM*;Pol kappa inh-2=2.1*
COCCN1C(=O)Cc2c1nc(N)c1c(N)nc(N3CCN(c4ccc(F)cc4)CC3)c(C#N)c21,?,30%,?,-11%,-9%,-20%,.,.,.,.,.,
O=C(O)c1ccc(S(=O)(=O)/N=C2\C=C(Nc3ccccc3F)C(=O)c3ccccc32)cc1,1.1µM*,45µM*,?,40µM*,?,8.9µM*,21*,21*,?,-26%,?,GALK confirm=7.5µM*;GALK redox cs=4.2µM*;HEK293 tox=13µM*
COc1ccc(C2Nc3ccccc3C(=O)N2Cc2ccco2)cc1COc1ccc(N)cc1 (stereo not given),.,.,.,.,.,.,75*,85*,11µM*,?,3µM*,
